TGFb SMAD3 inh: TGF-b pathway inhibition; AID 588855; hit rate 1.2% among 410,000; Potency, µM (highest dose often 46.1 µM), actives largely listed as inhibitors; HepG2 CAGA-GFP TGF-b/SMAD3 reporter, GFP fluorescence, 18 h; TGF-beta stimulated, 500 pg/mL final; note: nearly all actives have a fitted effect of over 65% in size
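TGF-beta reporter screen: HEPG2 CAGA-GFP, 1% FBS, 500 pg/mL TGF-beta final, 18 h; per-cell GFP summed per well; curves fitted and categorized by class.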
DT40 TDP1 no CPT: qHTS for Inhibitors of human tyrosyl-DNA phosphodiesterase 1 (TDP1): qHTS in cells in absence of CPT; DT40 Tdp1-/- hTDP1 cells, no CPT, ATP luminescence, 48 h; Potency, µM (doses to about 46.2 µM), usual class: inhibitors; hit rate 15% among 420,000; AID 686978, 2013; note: nearly all actives have a fitted effect of over 55% in size
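No-CPT arm: Tdp1-/-;hTDP1 DT40 cells (400/well) plus compounds, incubated ≥48 hr at 37 °C. Readout CellTiter-Glo luminescence.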
TDP1 cell CPT: growth inhibition of DT40 Tdp1-/-;hTDP1 cells with camptothecin (screen for TDP1 inhibitors); chicken DT40 Tdp1-/-;hTDP1 cells + 20 nM CPT, ATP luminescence, 48 h; Potency, µM (highest dose often 46.2 µM), actives largely listed as inhibitors; hit rate 12% among 420,000; AID 686979; note: nearly all actives have a fitted effect of over 55% in size
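Chicken DT40 Tdp1-/- cells complemented with human TDP1, 400 cells/well, exposed to compounds plus 20 nM camptothecin for at least 48 h at 37 C; viability read as ATP content by CellTiter-Glo luminescence.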
HepG2 viability: counter-screen for TGF-b inhibitors: cytotoxicity in HepG2 cells; hit rate 0.76% among 410,000; AID 588856; Potency, µM (highest dose often 46.1 µM), hits mostly cytotoxic; HepG2 CAGA-GFP viability, ATP luminescence, 18 h
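CellTiter-Glo luminescence gave cytotoxicity after 18 hours at 37 degrees C. The cells were HepG2 CAGA-GFP in 1% FBS DMEM, stimulated with 500 pg/mL TGF-beta after compound addition. %Activity was normalised to no-cell wells (complete cell-killing) and DMSO (no toxicity), and curves were fitted and classified.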
ATXN2 expr inh: inhibitors of ATXN2 expression; HEK-293 ATXN2-luciferase reporter, luminescence, 24 h; Potency, µM (top dose mostly 57 µM), actives largely listed as inhibitors; hit rate 0.72% among 360,000; note: nearly all actives have a fitted effect of over 55% in size
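qHTS (up to 57 uM final) was run with 24 h compound exposure of reporter cells at 37 °C. Each well was multiplexed: SteadyGlo luminescence measured ATXN2-luciferase expression after a fluorogenic Gly-Phe-AFC viability readout (25 uM final).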
ATXN viability: viability counter-screen for ATXN expression inhibitors; S2 cells (HEK-293 line with an ATXN2-luciferase reporter) viability, CellTiter-Fluor protease fluorescence, 24 h; Potency, µM (highest dose often 56.7 µM), hits mostly cytotoxic; AID 651635; hit rate 0.49% among 400,000; note: nearly all actives have a fitted effect of over 40% in size
A number is an active result; n = inactive; u = inconclusive; x = not tested or not shown; [ ] = dose if it differs, or a comment. Sampled rows, rich in hits. Any-hit rate of the full collection: about 17%. Calls come from the whole dose curve; as a rule, active = well fitted curve in the direction sought with a large enough effect; inconclusive = small, poorly fitted or top-dose-only effect, or another doubt; inactive = no such curve, though single readings can be large; an effect the other way counts as inactive or inconclusive.

SMILES	TGFb SMAD3 inh	DT40 TDP1 no CPT	TDP1 cell CPT	HepG2 viability	ATXN2 expr inh	ATXN viability
Cc1cccc(CNC(=O)c2cnn(-c3nccc(-c4cc(C)sc4C)n3)c2C)n1	x	n	n[9.04 µM]	x	x	n
CC(C)c1ccc(N2C(=O)CC(NNC(=O)c3cccnc3)C2=O)cc1 (centres undefined)	n	n	n	n	n	n
COc1ccc(CCCNC(=O)C2Cc3c(-c4ccc(NC(C)=O)cc4)ccnc3O2)cc1 (centres undefined)	n	18µM	16µM	n	n	n
CCC(CC)COC(=O)C(C#N)c1nc2ccccc2nc1N1CCOCC1 (centres undefined)	n	23.1µM	u	n	n	n
COc1ccc(NCc2nnc(SCC(=O)Nc3nc(-c4ccccc4)cs3)n2-c2ccccc2)cc1	n	23µM	4.6µM	n	n	u
O=C(c1ccc2c(c1)N(Cc1ccc(Cl)cc1)C(=O)c1ccccc1S2(=O)=O)N1CCCC1	u	25.9µM	20.6µM	n	n	n
COc1cccc(OCC(=O)NNC(=O)C(=O)Nc2cccc(C)c2)c1	n	n	u	n	n	n
CCCCOC(=O)c1c(C)oc2ccc(NS(=O)(=O)c3ccc(F)cc3C)cc12	14.1µM	u	u	n	u	u
Cc1onc(-c2ccccc2Cl)c1C(=O)Nc1ccccc1O	n	18µM	u	n	n	n
CCCCn1c(CCC(=O)O)nc2cc(S(=O)(=O)N(CC)CC)ccc21	n	n	n	n	n	n
N#Cc1ccc(/C=N/NC(=S)Nc2ccc(S(=O)(=O)N3CCOCC3)cc2)cc1	n	20.6µM	u	n	n	n
Cn1cc(SCC(=O)Nc2ccc3c(c2)OCCO3)c2ccccc21	n	n	n	n	n	n
Cc1ccc(-c2nc(N/N=C/c3cccc([N+](=O)[O-])c3)c3ccccc3n2)cc1	n	15µM	13µM	n	u	x
CCCCCCc1cc2cc(C(=O)NCc3ccccc3)c(=N)oc2cc1O	n	u	u	n	n	n
Cc1ccc(S(=O)(=O)SC/C=C/CSS(=O)(=O)c2ccc(C)cc2)cc1	u	14.6µM	u	n	u	u
CCCCCCCCCCCCC[N+](C)(C)Cc1ccccc1	x	0.58µM	0.65µM	x	x	x
CCc1[nH]nc(C(=O)N2CCCC(N3CCN(c4ccccc4C)CC3)C2)c1C (centres undefined)	u	u	16µM	n	n	n
Cc1nc2ccc(S(=O)(=O)NCC(=O)NCCc3ccc(Cl)cc3)cc2s1	n	n	n	n	n	n
Cn1nnnc1SCCNCc1ccc(OCc2ccc(Cl)cc2)cc1	u	x	x	6.3µM	n	u
COc1cc(OC)c2c(-c3ccccc3)cc(=O)oc2c1C(CCN1CCOCC1)c1ccc(N(C)C)cc1 (centres undefined)	u	6.5µM	5.8µM	n	n	u
COc1ccc(C(=O)N[C@H](C(=O)Nc2ccc(S(=O)(=O)N3CCOCC3)cc2)C(C)C)cc1	n	n	n	n	n	u

Bioassay records: PubChem, National Center for Advancing Translational Sciences (NCATS)
